The text below walks through data of ChEMBL document CHEMBL1201862, “PubChem BioAssay data set” (2004).

Molecules are shown by their SMILES. Hit rate of the full screen: of about 400,000 compounds, about 2,100 (0.53%) were called active. About 14% were inconclusive and are not listed. The sample holds actives, similar compounds and a random draw of the others, so the mix is not that of the screen. The rule behind the calls is not given here.

The target in the assay is Ataxin-2 (Homo sapiens) (UniProt Q99700). Put plainly: qHTS for Inhibitors of ATXN expression. The class given is functional. A general note: In qHTS, concentration-response curves come from the screen itself.
Sequence of Ataxin-2 (Homo sapiens) (Q99700 whole entry): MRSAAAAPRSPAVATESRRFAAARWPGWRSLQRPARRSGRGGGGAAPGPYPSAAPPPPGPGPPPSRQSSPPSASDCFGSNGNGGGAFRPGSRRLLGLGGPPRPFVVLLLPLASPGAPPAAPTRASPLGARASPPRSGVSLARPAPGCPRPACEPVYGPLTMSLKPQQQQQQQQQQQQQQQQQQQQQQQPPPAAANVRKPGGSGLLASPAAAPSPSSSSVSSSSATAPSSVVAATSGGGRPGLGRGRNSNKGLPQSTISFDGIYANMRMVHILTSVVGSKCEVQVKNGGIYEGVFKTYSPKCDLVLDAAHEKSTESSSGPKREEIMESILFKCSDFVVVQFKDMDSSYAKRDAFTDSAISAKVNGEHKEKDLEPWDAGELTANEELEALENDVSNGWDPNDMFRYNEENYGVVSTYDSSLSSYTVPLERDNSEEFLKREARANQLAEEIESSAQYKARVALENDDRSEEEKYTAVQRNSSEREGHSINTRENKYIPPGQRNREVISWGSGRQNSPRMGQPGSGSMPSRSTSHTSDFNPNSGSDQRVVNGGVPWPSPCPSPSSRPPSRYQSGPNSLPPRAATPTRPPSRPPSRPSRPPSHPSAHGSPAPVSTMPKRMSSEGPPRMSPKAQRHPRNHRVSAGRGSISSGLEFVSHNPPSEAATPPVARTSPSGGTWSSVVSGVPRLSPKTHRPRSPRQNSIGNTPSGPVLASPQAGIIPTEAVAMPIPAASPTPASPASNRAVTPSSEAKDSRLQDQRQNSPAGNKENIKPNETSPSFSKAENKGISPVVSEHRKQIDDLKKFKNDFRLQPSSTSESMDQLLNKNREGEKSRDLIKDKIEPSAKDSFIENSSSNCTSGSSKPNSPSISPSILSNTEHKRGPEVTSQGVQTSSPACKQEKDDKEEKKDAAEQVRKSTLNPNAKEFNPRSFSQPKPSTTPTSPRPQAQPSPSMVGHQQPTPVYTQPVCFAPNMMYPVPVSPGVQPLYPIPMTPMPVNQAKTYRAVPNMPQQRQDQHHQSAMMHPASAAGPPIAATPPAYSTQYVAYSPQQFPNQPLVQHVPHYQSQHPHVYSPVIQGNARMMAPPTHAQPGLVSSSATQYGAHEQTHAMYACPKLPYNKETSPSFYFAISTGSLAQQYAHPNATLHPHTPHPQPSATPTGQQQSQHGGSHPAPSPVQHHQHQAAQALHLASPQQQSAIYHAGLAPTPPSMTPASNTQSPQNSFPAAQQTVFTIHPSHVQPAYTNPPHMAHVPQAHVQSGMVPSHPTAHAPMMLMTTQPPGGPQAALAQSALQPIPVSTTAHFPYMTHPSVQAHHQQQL
`O=C(CSc1nnc(NC(=O)c2ccccc2[N+](=O)[O-])s1)NC1CCCC1`: the Potency result is “inactive”. On to `COc1ccc2c(-c3ccc(OCCN4CCCCC4)cc3)c(-c3ccccc3OC)sc2c1`, for which the Potency is 39.8 µM (active). With `CCCCNc1c(-c2ccc(-c3ccc(C(C)=O)cc3)c(OC)c2)nc2cnccn12`, the Potency result is “inactive”.

As for `O=c1c2sccc2nc(SCc2cc(=O)n3cc(Br)ccc3n2)n1Cc1ccccn1`, the Potency entry is “inactive”. For the molecule `Nc1ccc2cc3ccccc3cc2c1`, the Potency entry was “inactive”. The same measure for `COc1ccc(NC(=O)c2ccc(-c3ccc(-c4noc(C)n4)cc3C)cc2)cc1N1CCN(C)CC1`: 39.8 µM (active); for `CC(C)(C)CC(C)(C)NC1=Nc2cc(Cl)c(Cl)cc2NC12C[C@H]1CCC(=O)N3CC[C@@H](C2)[C@@H]13` (some centres not stated): 31.6 µM (active); for `COCCCn1c(=N)c(C(=O)NCc2ccco2)cc2c(=O)n3ccccc3nc21`: “inactive”. The same measure for `N#CC1=C(N)N2C(=C(C#N)C1c1cccc(Br)c1)Nc1ccccc12` (configuration not stated): “inactive”. The same measure for `CC1(C)C/C(=N\O)C(C(O)c2cccc([N+](=O)[O-])c2)C(C)(C)N1` (configuration not stated): “inactive”; for `O=C(CCc1ccccc1)NCC1(c2ccccc2)CCCC1`: “inactive”. As to `O=S(=O)(CC(CN1CCCCC1)N1CCCCC1)c1ccccc1` (configuration not stated), the Potency is 31.6 µM (active).

As to `COc1ccc(-c2cc(=O)oc3cc(O)ccc23)cc1`, the Potency entry is “inactive”. The same measure for `CC(=O)Nc1ccc(S(=O)(=O)NCCc2cn3nc(C)c(C)nc3n2)cc1`: “inactive”; for `Cc1ccccc1CN(C)C1CCN(C)CC1`: “inactive”; for `Clc1ccc(-c2nc(N3CCCCC3)nc3ccccc23)cc1`: “inactive”. The same measure for `O=c1oc2cc(O)ccc2cc1S(=O)(=O)c1ccccc1`: “inactive”; for `COc1ccc(C2=CC(c3ccccc3Cl)n3nc(-c4ccc(C)cc4)nc3N2)cc1` (configuration not stated): “inactive”.

Consider `CN(C)CCN/C=C1/C(=O)N(Cc2ccccc2)C(=O)c2ccccc21`, for which the Potency entry is “inactive”.

In the case of `COCCn1c2nc(=O)n(-c3ccccc3)c(=O)c-2nc2ccccc21`, the Potency entry is “inactive”. Under `COC(=O)c1cc(=O)n(Cc2ccco2)/c(=N/c2ccc(F)c(Cl)c2)s1` stands 3.16 µM (active); under `N#CCC(=O)N/N=C/c1ccc(N2N=C(c3ccccc3)CC2c2ccccc2)cc1` (configuration not stated), “inactive”. Under `COc1ccc(CN([C@H](CO)CC(C)C)S(=O)(=O)N(Cc2ccccc2)[C@H](CO)CC(C)C)cc1` stands 39.8 µM (active). Under `O=C(CN(c1cccc(C(F)(F)F)c1)S(=O)(=O)c1ccc(Cl)c([N+](=O)[O-])c1)NCc1ccccc1Cl` stands 39.8 µM (active); under `N#CC(C#N)=C1C=C2C=C(N3CCOCC3)CCC2CC1` (configuration not stated), “inactive”; under `COc1ccc(C(=O)NCC(=O)OCC(=O)NCc2ccco2)cc1`, “inactive”. Take `C[n+]1c(-c2ccccc2)cc2c(=Cc3ccccc3)c3ccccc3n21`: the Potency was 23.8 µM (active).

For the molecule `Cc1cccc(C2=NN(c3ccccc3)[C@H](CO)[C@H]2c2ccccc2)c1`, the Potency entry is “inactive”. Under `N=C1c2c(cc(O)n3c2nc2ccccc23)CN1CCN1CCOCC1` stands “inactive”.

Take `Cc1ccc2c(N)c(C(=O)c3ccccc3)sc2n1`: the Potency entry is “inactive”. With `Cc1ccc2oc(C(=O)NCC(c3ccc(Cl)cc3)N3CCOCC3)c(C)c2c1` (configuration not stated), the Potency is 39.8 µM (active). As to `CCOC(=O)c1nc(Nc2ccccc2CC)c2ccccc2n1`, the Potency entry is “inactive”. With `O=C1c2ccccc2-c2onc3ccc(Oc4ccccc4)c1c23`, the Potency was 20 µM (active). As to `O=S(=O)(Nc1ccc(C(O)(C(F)(F)F)C(F)(F)F)cc1)c1ccc(Cl)c2nonc12`, the Potency is 22.4 µM (active).

Take `C/C(=N\NC(=O)c1nc2ccccn2c1C)c1ccco1`: the Potency result is “inactive”. `CCN(CC(=O)NCc1cccs1)C(=O)/C=C/c1ccc(F)cc1`: the Potency entry is “inactive”. Under `CCCCCn1c(-c2cccc(C)c2)nc2ccccc21` stands 35.5 µM (active); under `O=C(N/C(=C/c1cccc(Br)c1)C(=O)N1CCOCC1)c1ccco1`, “inactive”; under `COc1ccc(-c2csc(NC(=O)CSc3n[nH]c(N)n3)n2)cc1`, “inactive”. Under `COc1cc2c(cc1OC)C(C)N(S(=O)(=O)c1cnc(Cl)c(Cl)c1)CC2` (configuration not stated) stands 12.6 µM (active).

As for `CC(C)c1c(C(=O)N/N=C/c2ccco2)nnn1-c1nonc1N`, the Potency result was “inactive”.

Take `COC(=O)c1c(NC(=O)c2ccc(S(=O)(=O)N3CCCCC3C)cc2)sc2c1CCN(C(C)C)C2` (configuration not stated): the Potency result was “inactive”. Under `CCCCn1c(-c2cccc(C)c2)nc2cc3nc(O)c(C(C)C)nc3cc21` stands 31.6 µM (active); under `COc1cc(OC)c2c(C)cc(=O)oc2c1C(CCN1CCOCC1)c1ccc2c(c1)OCO2` (configuration not stated), 20 µM (active); under `CCOC(=O)CNc1c(-c2ccc(Cl)cc2)nc2cnccn12`, “inactive”. Under `Cc1ccc(C(=O)Nc2ccc(S(=O)(=O)Nc3ncccn3)cc2)cc1[N+](=O)[O-]` stands “inactive”; under `O=C(Nc1ccc2cccnc2c1)c1ccc(Br)cc1`, “inactive”; under `COc1ccc(CNc2oc(/C=C/c3cccc(OC)c3)nc2C#N)cc1`, “inactive”. With `O=C1/C(=C/c2ccccc2Cl)SC(=S)N1CCCC(=O)N(CCO)c1ccccc1`, the Potency was 31.6 µM (active). Under `CCC(C)NC(=O)CN1C(=O)c2cccc3cccc1c23` (configuration not stated) stands “inactive”; under `CC(C(=O)Nc1nc(-c2ccc(F)c(F)c2)cs1)N1C(=O)C2CC=CCC2C1=O` (configuration not stated), “inactive”. In the case of `CCOC(=O)/C(C#N)=C1\CC2CCC1(C)C2(C)C` (configuration not stated), the Potency result is “inactive”. With `O=C(Cc1cccc2ccccc12)Nc1ccc(Br)cc1C(=O)O`, the Potency result is “inactive”. As for `COC(=O)c1ccc(C(=O)N(CCN(C)C)c2nc3c(Cl)cccc3s2)cc1`, the Potency entry was “inactive”. Under `CCCc1cc(NCc2ccccn2)n2c(nc3ccccc32)c1C#N` stands “inactive”.

Take `CC1=C(C(=O)OC(C)C)C(c2ccc(Cl)cc2)n2c(s/c(=C\c3ccc(OCC(=O)O)cc3)c2=O)=N1` (configuration not stated): the Potency result was “inactive”. As to `Cc1cc(C)nc(OC(C(=O)O)C(OCCc2ccccc2)(c2ccc(F)cc2)c2ccc(F)cc2)n1` (configuration not stated), the Potency entry is “inactive”. Under `COc1ccc(N2C(=O)CC(N3CCN(c4ccccc4)CC3)C2=O)cc1` (configuration not stated) stands “inactive”; under `Cc1sc2ncn(CC(=O)NCC3COc4ccccc4O3)c(=O)c2c1S(=O)(=O)N1CCCCC1` (configuration not stated), “inactive”.

Turning to `COc1ccc(-c2cc(C(F)(F)F)n3ncc(C(=O)N4CCCCC4c4cccnc4)c3n2)cc1` (configuration not stated), the Potency result was “inactive”.

For the molecule `COCCCn1c(C(=O)NCCN2CCOCC2)cc2c(=O)n3ccccc3nc21`, the Potency result was “inactive”. Take `COc1ccc([C@H]2C[C@@H](O)[C@H](n3cc(COC(=O)c4ccccc4)nn3)CN2CC2CCCCC2)cc1`: the Potency was 28.2 µM (active).

For the molecule `CCOC(=O)c1cc2c(=O)n3ccccc3nc2n(Cc2ccco2)/c1=N/C(=O)c1ccccc1OCC`, the Potency entry was “inactive”. The same measure for `CCN(CC(=O)NCc1cccs1)C(=O)c1ccccc1F`: “inactive”; for `O=C(NC1CCCC1)c1[nH]nc2ccccc12`: “inactive”; for `COc1cc2c(cc1OC)CN(S(=O)(=O)c1ccccc1F)CC2`: “inactive”.

In the case of `COc1ccc(-c2cc(C(F)(F)F)c3c(N)c(C(=O)NCCSC)sc3n2)cc1`, the Potency result is “inactive”. Take `S=C(NCCCN1CCOCC1)NC1CC1`: the Potency entry is “inactive”. Under `COc1ccc(-c2ccc3c(N)c(C(=O)NC(C)C)sc3n2)cc1OC` stands “inactive”. The same measure for `COCOCCn1cc(CN2CCS(=O)(=O)N(Cc3ccc(-c4ccc(Cl)c(Cl)c4)cc3)C(C)C2=O)nn1` (configuration not stated): 22.4 µM (active); for `O=C(NCCc1ccc(F)cc1)c1cccc2c1C(=O)c1ccc(N3CCC(Cc4ccccc4)CC3)cc1S2(=O)=O`: “inactive”.

In the case of `CCn1c(CNC(=O)c2ccc3c(c2)OCO3)nnc1SCC(=O)Nc1ccccc1F`, the Potency result was “inactive”.

As for `COc1ccc(-c2c(NC(=O)c3ccco3)n(-c3ccc(C)cc3)nc(C)c2=O)cc1`, the Potency entry was “inactive”. Regarding `CCS(=O)(=O)c1ccc2oc(SCC(=O)NCCc3ccccc3)nc2c1`, the Potency result is “inactive”. Under `O=C(Cc1csc(Nc2nc(S)nc3ccccc23)n1)NCCCN1CCN(c2ccccc2F)CC1` stands “inactive”; under `CCOc1ccc(S(=O)(=O)Nc2cc(S(=O)(=O)N3CCOCC3)ccc2OC)cc1`, “inactive”. The same measure for `CCN1CN=C(S)N(c2ccccc2C)C1`: “inactive”; for `CCN(CC)c1ccc(S(=O)(=O)N(CC)CC)cc1NC(=O)c1cccnc1`: “inactive”.

On to `COc1ccccc1-n1nnnc1S(=O)(=O)Cc1ccc(Cl)cc1`, for which the Potency was 25.1 µM (active). Under `CN(C)/C=N/c1c(Br)cc(Br)c2nonc12` stands “inactive”; under `O=C(Cn1nnc2ccccc2c1=O)Nc1ccc(S(=O)(=O)N2CCOCC2)cc1`, “inactive”; under `Cc1ccc(S(=O)(=O)NN=C2CCc3ccccc32)cc1`, “inactive”. Take `CCCCc1c(-c2ccc(F)cc2)ncn1CCc1ccccc1OC`: the Potency was 31.6 µM (active). For the molecule `C/C(=N\Nc1ncc(Cl)cc1Cl)c1ccccn1`, the Potency entry was “inactive”.

Take `Cc1ccc(C(=O)NNC(=O)c2cc3ccccc3cc2O)cc1`: the Potency entry was “inactive”. Regarding `c1ccc(N2CC3COc4ccccc4C3=N2)cc1` (configuration not stated), the Potency result is “inactive”. Regarding `Cc1cc2c(cc1C)NC(CC(=O)Nc1ccccc1SC(F)(F)F)C(=O)N2` (configuration not stated), the Potency entry was “inactive”. Take `CCC(C)(C)c1ccc(OCCCC[n+]2cccc(C)c2C)c(C(C)(C)CC)c1`: the Potency was 31.6 µM (active).

As to `O=C(OCCC12CC3CC(CC(C3)C1)C2)c1ccc(NCc2cc(O)ccc2O)cc1`, the Potency is 10 µM (active).

Turning to `COC(=O)c1ccc(NC(=O)c2cccc(C)c2)cc1`, the Potency entry is “inactive”. The same measure for `Cc1c(C)c2ccc(O[C@@H]3O[C@H](CO)[C@@H](O)[C@H](O)[C@H]3O)c(C)c2oc1=O`: “inactive”; for `O=C(COC(=O)c1ccc(Cl)nc1)Nc1ncc(Cl)cc1Cl`: “inactive”. The same measure for `CCCc1ccc(C2C3=C(CC(C)(C)CC3=O)N=C3C2=C(O)c2ccccc23)cc1` (configuration not stated): 20 µM (active). As to `COCc1cc(C)nc2sc(C(=O)Nc3ccc(C(C)=O)cc3)c(N)c12`, the Potency result is “inactive”. The same measure for `Cc1ccc(Nc2cc(C)c(O)c(C)c2)cc1`: “inactive”; for `COc1ccc(-n2c(=O)c3ccccc3n(CC(=O)Nc3cccc(OC)c3)c2=O)cc1`: 39.8 µM (active). The same measure for `Cn1c(-c2c(N)n(-c3ccccc3)c3nc4ccccc4nc23)nc2ccccc21`: “inactive”; for `COc1cccc2cc(C(=O)NCc3ccc(Cl)cc3)c(=O)oc12`: “inactive”; for `COc1ccc(Cl)cc1NC(=O)COC(=O)c1ccc(C)o1`: “inactive”. Under `C[C@@H]1CN([C@H](C)CO)C(=O)Cc2cc(NS(=O)(=O)c3ccc(Cl)cc3)ccc2O[C@H]1CN(C)Cc1ccc(C(F)(F)F)cc1` stands 25.1 µM (active).

For the molecule `COc1ccc(C(=O)NCCNc2nc3ccc(C)cc3cc2C#N)cc1OC`, the Potency entry is “inactive”. The same measure for `NC[C@@H]1O[C@H](C23CC4CC(CC(C4)C2)C3)Cc2c1ccc(O)c2O`: 31.6 µM (active).
